Experimental findings from ChEMBL document CHEMBL1157539, “Thousands of chemical starting points for antimalarial lead identification” (Nature, 2010) are described below.

A word on the Inhibition: it is the share of the control response that was lost under treatment. A higher Inhibition goes with strong suppression.

The structures appear in SMILES notation.

The test system of the first test is Plasmodium falciparum. Put plainly: GSK_TCMDC: Inhibition of Plasmodium falciparum Dd2 in whole red blood cells, using parasite LDH activity as an index of growth. Test compounds present at 2uM. Type of test: functional.
The molecule `Oc1c(C=Nn2cnnc2)sc2ccccc12` yielded an Inhibition of 68%.
Take `Cl.c1ccc(-c2cc(NCCNc3cc(-c4ccccc4)nc4ccccc34)c3ccccc3n2)cc1`: the Inhibition was 11%.
`Cl.FC(F)(F)c1cc(Nc2ncnc3ccc(Br)cc23)ccc1OCc1ccccc1` showed an Inhibition of 9%.
The molecule `CCCCCCCNCc1c(O)ccc2c(CNCCCCCCC)c(O)ccc12.Cl` yielded an Inhibition of 99%.

The subject of the next test is HepG2. Description: GSK_TCMDC: Percent inhibition of human HepG2 cell line. Test compounds present at 10uM. Format: functional.
With `CCCCOC(=O)c1ccc(Nc2cc(C)nc3ccc(OC)cc23)cc1`, the Inhibition came to 4%.
As for `CC(C)CNC(=O)c1cncc(-c2ccc(CNCCCc3ccccc3)cc2)c1.O=C(O)C(F)(F)F`, the Inhibition is 28%.
`Cn1cccc1CCNCc1ccc(-c2cccc(-c3nc4ccccc4[nH]3)c2)cc1.O=C(O)C(F)(F)F` yielded an Inhibition of 1%.
In turn, `CCCC[C@@H](C(=O)NCc1ccccc1C(F)(F)F)N1C(=O)CCC1C(=O)Nc1ccc([N+](=O)[O-])cc1` (stereo not given in full) had an Inhibition of 7%.
In turn, `CCn1c(-c2nc(-c3ccnc(N4CCN(C)CC4)c3)cnc2N)nc2cc(S(C)(=O)=O)ccc21` came in with an Inhibition of 44%.
Molecule `COC(=O)c1ccc(-c2ccc(-c3cccnc3)cc2C)cc1` registered an Inhibition of 81%.
On to `O=C(Nc1ccc(CN2CCOCC2)cc1)c1ccc(-c2cc(Cl)ccc2Cl)o1`, for which the Inhibition turned out to be 5%.
`CC(C)CCN1CCC(Oc2cccc(NC(=O)c3ccc(C(F)(F)F)cc3)c2)CC1.O=C(O)C(F)(F)F` had an Inhibition of 39%.
`COCCN1CCC(C(=O)NCC(C)(C)c2nc(-c3ccc(Br)c(O)c3)c(-c3ccncc3)[nH]2)CC1.Cl` came in with an Inhibition of 0%.
As to `Br.CC1(C)NC(N)=NC(=N)N1OCCOc1ccc2ccccc2c1`, the Inhibition stood at 70%.
`COc1ccc2c(NN=Cc3ccccc3Cl)ccnc2c1` had an Inhibition of 10%.
